# Laboratory results reported in article PMC7862700, “An all-to-all approach to the identification of sequence-specific readers for epigenetic DNA modifications on cytosine”.
# Columns and labels:
# Test in all cases: DAPPL (digital affinity profiling via proximity ligation, sequencing); 10 mM Tris-HCl pH 7.5, 50 mM NaCl, 1 mM DTT, 4% glycerol, room temperature, 30 min; GST-TFs on glutathione beads, 16-mer random dsDNA library, 0.1% formaldehyde crosslink after washing; high values mean tight binding
# [1] = target: T1, FLI1 (Homo sapiens, UniProt Q01543 1-452); conditions: protein: recombinant; tags: N-terminal GST; dsDNA, one strand shown
# T1 sequence: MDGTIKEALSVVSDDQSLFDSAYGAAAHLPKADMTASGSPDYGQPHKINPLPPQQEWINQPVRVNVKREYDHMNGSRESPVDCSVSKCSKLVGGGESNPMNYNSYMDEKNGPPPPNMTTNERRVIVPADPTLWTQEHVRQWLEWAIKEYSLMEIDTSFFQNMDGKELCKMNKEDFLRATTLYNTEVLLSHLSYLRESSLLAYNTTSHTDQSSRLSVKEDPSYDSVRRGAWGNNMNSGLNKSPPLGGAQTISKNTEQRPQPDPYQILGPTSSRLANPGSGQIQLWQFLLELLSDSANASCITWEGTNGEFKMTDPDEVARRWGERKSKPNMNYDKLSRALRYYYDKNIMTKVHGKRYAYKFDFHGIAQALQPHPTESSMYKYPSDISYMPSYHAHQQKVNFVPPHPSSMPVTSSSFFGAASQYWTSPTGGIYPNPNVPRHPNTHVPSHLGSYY
# In short: (§1)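 Beads coated with glutathione captured GST-fused human transcription factors that had been expressed in yeast, and the factors were then given DNA barcodes and pooled with a tag-only sample. The pools were incubated with 200 nmole of a random double-stranded 16-mer DNA library in Tris/NaCl/DTT/glycerol buffer for 30 min at room temperature, washed, crosslinked with 0.1% formaldehyde and proximity-ligated with BsaI/T4 ligase at 37 °C for 1 h. PCR amplification and Illumina NextSeq500 sequencing came last. Binding signal is each hexamer's read frequency for a factor divided by its frequency for the tag-only sample.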
# [2] = target: T2, ELK1 (Homo sapiens, UniProt P19419 1-428); conditions: protein: recombinant; tags: N-terminal GST; dsDNA, one strand shown
# T2 sequence: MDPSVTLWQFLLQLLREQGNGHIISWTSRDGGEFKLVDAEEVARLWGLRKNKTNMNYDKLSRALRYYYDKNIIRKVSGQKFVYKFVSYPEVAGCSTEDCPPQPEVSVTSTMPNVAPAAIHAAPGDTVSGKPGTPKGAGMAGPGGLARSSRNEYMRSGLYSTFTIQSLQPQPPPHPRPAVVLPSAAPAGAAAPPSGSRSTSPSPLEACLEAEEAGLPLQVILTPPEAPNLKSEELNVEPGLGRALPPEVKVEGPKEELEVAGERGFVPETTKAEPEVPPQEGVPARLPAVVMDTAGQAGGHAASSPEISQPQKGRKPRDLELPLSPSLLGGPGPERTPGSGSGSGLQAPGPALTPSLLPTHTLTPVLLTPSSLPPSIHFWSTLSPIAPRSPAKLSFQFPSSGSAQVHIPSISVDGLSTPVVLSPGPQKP
# In short: as §1
# [3] = target: T3, GABPA (Homo sapiens, UniProt Q06546 1-454); conditions: protein: recombinant; tags: N-terminal GST; dsDNA, one strand shown
# T3 sequence: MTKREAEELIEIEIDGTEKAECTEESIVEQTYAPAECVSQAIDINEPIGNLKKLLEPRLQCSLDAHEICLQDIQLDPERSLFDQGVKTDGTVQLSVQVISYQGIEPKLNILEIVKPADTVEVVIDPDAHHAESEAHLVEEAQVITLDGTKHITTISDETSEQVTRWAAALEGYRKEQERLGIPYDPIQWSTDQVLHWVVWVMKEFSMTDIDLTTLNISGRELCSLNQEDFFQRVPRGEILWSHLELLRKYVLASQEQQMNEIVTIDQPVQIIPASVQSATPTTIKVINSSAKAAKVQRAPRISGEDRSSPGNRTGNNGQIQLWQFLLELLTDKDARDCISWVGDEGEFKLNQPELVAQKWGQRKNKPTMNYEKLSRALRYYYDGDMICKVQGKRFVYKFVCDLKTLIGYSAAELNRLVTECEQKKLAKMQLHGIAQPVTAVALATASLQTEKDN
# In short: as §1
# [4] = target: T4, ERG (Homo sapiens, UniProt P11308 1-479); conditions: protein: recombinant; tags: N-terminal GST; dsDNA, one strand shown
# T4 sequence: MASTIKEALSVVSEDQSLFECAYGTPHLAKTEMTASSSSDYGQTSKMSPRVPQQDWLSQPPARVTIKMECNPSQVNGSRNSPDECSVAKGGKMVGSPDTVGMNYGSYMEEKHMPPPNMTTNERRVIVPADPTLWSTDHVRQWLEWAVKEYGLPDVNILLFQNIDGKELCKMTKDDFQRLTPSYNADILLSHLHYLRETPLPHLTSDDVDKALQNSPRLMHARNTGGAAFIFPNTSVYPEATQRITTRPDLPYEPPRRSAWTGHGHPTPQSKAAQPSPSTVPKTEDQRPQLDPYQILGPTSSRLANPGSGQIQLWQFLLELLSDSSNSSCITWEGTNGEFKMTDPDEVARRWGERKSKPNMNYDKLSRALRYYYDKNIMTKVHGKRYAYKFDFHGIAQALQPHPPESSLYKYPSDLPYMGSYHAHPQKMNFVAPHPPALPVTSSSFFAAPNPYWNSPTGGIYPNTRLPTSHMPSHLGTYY
# In short: as §1
# [5] = target: ELF1 (Homo sapiens, UniProt P32519 1-619); conditions: protein: recombinant; tags: N-terminal GST; dsDNA, one strand shown
# Sequence of ELF1 (P32519 whole entry): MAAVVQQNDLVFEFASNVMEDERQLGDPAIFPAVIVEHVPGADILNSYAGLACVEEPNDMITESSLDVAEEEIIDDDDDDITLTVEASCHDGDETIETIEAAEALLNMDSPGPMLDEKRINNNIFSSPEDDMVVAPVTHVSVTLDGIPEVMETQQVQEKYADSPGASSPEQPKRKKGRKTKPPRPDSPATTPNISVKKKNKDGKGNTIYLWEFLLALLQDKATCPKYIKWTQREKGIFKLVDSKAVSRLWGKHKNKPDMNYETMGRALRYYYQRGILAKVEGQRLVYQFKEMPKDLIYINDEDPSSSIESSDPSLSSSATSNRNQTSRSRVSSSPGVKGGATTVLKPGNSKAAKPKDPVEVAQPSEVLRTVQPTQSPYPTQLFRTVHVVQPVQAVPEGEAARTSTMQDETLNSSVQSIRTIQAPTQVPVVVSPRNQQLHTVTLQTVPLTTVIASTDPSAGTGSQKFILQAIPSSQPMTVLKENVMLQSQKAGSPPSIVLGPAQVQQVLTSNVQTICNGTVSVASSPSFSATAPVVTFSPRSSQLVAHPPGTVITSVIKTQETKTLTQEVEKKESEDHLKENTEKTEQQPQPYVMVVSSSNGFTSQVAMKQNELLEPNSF
# In short: as §1
# [6] = target: T5, EHF (Homo sapiens, UniProt Q9NZC4 1-300); conditions: protein: recombinant; tags: N-terminal GST; dsDNA, one strand shown
# T5 sequence: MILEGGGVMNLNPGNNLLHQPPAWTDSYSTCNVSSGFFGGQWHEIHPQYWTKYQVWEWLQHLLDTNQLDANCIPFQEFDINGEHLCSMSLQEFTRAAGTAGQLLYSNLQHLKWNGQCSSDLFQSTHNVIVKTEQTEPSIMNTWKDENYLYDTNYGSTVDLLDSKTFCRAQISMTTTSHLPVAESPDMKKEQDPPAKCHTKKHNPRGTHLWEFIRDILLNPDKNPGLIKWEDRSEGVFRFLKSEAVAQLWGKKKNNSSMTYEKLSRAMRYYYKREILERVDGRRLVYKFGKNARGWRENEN
# In short: as §1
# [7] = target: SPI1 (Homo sapiens, UniProt P17947 1-270); conditions: protein: recombinant; tags: N-terminal GST; dsDNA, one strand shown
# In short: as §1
# [8] = target: SPIB (Homo sapiens, UniProt Q01892 1-262); conditions: protein: recombinant; tags: N-terminal GST; dsDNA, one strand shown
# Sequence of SPIB (Q01892 whole entry): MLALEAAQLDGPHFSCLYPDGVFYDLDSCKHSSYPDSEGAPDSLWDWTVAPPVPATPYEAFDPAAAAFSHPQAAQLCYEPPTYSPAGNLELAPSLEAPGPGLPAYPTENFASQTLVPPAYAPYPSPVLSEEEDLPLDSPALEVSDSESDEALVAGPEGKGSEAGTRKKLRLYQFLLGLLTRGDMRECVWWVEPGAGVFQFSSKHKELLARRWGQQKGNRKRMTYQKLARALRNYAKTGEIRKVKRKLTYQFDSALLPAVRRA
# In short: as §1
# [9] = target: T6, ELK3 (Homo sapiens, UniProt P41970 1-407); conditions: protein: recombinant; tags: N-terminal GST; dsDNA, one strand shown
# T6 sequence: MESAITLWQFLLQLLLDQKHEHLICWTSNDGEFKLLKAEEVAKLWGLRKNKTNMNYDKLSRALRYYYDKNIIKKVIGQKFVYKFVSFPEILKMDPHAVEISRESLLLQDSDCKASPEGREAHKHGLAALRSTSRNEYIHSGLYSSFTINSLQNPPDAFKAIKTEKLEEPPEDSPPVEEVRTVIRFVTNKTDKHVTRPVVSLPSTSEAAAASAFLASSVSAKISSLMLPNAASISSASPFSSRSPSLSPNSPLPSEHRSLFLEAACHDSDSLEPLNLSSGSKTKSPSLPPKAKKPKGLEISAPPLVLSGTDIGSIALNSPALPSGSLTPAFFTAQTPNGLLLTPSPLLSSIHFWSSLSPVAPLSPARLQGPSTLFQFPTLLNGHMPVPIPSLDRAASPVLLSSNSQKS
# In short: as §1
# [10] = target: T7, FEV (Homo sapiens, UniProt Q99581 1-238); conditions: protein: recombinant; tags: N-terminal GST; dsDNA, one strand shown
# T7 sequence: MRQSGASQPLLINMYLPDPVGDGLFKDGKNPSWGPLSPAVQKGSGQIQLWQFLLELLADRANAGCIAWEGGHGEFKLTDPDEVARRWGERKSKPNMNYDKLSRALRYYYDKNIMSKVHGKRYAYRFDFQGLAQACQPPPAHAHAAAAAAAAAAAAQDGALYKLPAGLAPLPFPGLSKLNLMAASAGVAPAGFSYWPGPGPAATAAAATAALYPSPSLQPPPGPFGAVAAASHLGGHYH
# In short: as §1
# [11] = target: ETV5 (Homo sapiens, UniProt P41161 1-510); conditions: protein: recombinant; tags: N-terminal GST; dsDNA, one strand shown
# Sequence of ETV5 (P41161 whole entry): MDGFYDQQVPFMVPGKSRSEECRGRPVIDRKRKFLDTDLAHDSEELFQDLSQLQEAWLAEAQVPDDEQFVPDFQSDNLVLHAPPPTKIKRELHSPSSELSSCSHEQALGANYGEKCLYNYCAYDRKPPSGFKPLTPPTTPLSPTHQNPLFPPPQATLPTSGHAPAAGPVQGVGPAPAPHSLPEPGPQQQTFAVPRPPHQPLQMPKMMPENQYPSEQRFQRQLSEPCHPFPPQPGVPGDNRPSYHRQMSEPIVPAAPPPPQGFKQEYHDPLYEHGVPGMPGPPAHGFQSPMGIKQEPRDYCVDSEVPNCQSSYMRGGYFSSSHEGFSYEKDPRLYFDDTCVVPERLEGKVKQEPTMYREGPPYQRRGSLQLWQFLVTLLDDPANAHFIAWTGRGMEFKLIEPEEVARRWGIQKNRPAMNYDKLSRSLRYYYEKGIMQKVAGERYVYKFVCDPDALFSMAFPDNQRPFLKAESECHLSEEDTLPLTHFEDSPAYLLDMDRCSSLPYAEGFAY
# In short: as §1
# [12] = target: HSF1 (Homo sapiens, UniProt Q00613 1-529); conditions: protein: recombinant; tags: N-terminal GST; chain copies: 3; dsDNA, one strand shown
# Sequence of HSF1 (Q00613 whole entry): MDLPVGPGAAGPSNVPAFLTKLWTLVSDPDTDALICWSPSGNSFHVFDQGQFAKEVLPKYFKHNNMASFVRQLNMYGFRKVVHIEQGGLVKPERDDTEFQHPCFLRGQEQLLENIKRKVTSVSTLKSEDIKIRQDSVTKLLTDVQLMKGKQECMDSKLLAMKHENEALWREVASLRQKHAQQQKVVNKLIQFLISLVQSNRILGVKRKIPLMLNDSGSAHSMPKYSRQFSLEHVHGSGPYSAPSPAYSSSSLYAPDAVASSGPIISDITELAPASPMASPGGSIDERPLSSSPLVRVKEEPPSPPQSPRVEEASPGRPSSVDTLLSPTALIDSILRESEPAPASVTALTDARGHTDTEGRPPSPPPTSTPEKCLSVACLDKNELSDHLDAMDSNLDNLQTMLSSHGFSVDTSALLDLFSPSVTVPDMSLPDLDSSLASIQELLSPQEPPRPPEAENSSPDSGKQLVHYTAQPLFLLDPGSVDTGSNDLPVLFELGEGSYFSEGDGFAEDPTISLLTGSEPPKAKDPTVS
# In short: as §1
# [13] = target: T8, SPIC (Homo sapiens, UniProt Q8N5J4 1-248); conditions: protein: recombinant; tags: N-terminal GST; dsDNA, one strand shown
# T8 sequence: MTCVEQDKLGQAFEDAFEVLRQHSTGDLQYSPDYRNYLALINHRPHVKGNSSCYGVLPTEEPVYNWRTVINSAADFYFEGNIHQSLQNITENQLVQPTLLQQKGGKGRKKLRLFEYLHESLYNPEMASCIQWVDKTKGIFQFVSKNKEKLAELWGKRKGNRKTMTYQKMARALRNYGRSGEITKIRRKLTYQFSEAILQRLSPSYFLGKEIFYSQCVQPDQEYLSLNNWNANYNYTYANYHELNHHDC
# In short: as §1
# [14] = target: ELF4 (Homo sapiens, UniProt Q99607 1-663); conditions: protein: recombinant; tags: N-terminal GST; dsDNA, one strand shown
# Sequence of ELF4 (Q99607 whole entry): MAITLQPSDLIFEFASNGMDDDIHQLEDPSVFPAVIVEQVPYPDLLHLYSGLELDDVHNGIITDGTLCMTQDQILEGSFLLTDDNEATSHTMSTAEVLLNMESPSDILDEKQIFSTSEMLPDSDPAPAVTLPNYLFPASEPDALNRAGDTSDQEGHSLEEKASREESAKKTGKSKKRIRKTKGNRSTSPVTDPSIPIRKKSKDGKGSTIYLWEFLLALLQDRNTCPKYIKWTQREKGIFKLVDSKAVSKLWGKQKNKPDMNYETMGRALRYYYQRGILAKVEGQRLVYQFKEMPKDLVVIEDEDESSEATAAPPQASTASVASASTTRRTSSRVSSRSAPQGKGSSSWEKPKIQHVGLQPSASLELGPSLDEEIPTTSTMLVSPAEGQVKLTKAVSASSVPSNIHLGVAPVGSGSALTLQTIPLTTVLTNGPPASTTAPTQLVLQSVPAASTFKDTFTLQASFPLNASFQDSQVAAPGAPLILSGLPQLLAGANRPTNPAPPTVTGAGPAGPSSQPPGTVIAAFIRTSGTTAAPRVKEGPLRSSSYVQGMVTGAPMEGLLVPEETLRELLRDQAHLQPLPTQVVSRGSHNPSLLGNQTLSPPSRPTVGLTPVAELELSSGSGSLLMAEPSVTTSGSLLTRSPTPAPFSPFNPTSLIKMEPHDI
# In short: as §1
# [15] = target: T9, ELK4 (Homo sapiens, UniProt P28324-2 1-405); conditions: protein: recombinant; tags: N-terminal GST; dsDNA, one strand shown
# T9 sequence: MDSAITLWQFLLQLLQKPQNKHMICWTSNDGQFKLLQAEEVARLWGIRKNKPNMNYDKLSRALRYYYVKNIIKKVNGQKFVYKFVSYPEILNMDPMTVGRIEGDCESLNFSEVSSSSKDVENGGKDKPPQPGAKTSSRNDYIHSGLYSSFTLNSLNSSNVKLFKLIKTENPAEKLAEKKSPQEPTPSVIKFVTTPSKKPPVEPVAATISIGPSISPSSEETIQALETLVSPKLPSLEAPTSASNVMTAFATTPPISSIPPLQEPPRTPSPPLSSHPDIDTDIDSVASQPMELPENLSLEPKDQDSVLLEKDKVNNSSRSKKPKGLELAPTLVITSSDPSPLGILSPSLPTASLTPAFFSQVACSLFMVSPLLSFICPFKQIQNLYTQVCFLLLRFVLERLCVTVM
# In short: as §1
# [16] = target: T10, ETV2 (Homo sapiens, UniProt O00321 1-342); conditions: protein: recombinant; tags: N-terminal GST; dsDNA, one strand shown
# T10 sequence: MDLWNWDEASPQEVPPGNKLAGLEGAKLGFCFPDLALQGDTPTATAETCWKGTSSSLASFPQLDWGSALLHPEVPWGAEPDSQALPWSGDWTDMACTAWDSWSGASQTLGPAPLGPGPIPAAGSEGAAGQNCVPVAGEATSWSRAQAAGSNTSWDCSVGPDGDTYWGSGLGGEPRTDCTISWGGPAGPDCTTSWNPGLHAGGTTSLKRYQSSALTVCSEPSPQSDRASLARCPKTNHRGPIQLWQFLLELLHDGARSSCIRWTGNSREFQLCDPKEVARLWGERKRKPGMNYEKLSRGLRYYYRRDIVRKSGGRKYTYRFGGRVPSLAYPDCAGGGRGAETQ
# In short: as §1
# [17] = target: T11, ELF3 (Homo sapiens, UniProt P78545 1-371); conditions: protein: recombinant; tags: N-terminal GST; dsDNA, one strand shown
# T11 sequence: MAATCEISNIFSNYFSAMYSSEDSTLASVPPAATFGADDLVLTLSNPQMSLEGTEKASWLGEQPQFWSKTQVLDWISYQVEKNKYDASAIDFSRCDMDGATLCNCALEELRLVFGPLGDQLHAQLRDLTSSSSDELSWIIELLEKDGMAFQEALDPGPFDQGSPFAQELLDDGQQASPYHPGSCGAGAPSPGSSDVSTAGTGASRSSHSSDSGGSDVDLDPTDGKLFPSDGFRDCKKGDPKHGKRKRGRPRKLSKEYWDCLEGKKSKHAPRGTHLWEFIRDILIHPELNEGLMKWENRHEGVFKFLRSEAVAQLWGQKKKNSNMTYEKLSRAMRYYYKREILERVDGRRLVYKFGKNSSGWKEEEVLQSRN
# In short: as §1
# [18] = target: CRX (Homo sapiens, UniProt O43186 1-299); conditions: protein: recombinant; tags: N-terminal GST; dsDNA, one strand shown
# Sequence of CRX (O43186 whole entry): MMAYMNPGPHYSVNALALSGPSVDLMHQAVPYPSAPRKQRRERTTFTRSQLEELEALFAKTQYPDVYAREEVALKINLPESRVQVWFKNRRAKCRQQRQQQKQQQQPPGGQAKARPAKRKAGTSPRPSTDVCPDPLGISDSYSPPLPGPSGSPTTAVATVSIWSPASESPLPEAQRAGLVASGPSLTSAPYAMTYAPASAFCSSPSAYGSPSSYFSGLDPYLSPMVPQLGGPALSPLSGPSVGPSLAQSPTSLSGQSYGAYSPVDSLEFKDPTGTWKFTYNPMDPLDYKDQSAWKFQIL
# In short: as §1
# [19] = target: ETV1 (Homo sapiens, UniProt P50549 1-477); conditions: protein: recombinant; tags: N-terminal GST; dsDNA, one strand shown
# Sequence of ETV1 (P50549 whole entry): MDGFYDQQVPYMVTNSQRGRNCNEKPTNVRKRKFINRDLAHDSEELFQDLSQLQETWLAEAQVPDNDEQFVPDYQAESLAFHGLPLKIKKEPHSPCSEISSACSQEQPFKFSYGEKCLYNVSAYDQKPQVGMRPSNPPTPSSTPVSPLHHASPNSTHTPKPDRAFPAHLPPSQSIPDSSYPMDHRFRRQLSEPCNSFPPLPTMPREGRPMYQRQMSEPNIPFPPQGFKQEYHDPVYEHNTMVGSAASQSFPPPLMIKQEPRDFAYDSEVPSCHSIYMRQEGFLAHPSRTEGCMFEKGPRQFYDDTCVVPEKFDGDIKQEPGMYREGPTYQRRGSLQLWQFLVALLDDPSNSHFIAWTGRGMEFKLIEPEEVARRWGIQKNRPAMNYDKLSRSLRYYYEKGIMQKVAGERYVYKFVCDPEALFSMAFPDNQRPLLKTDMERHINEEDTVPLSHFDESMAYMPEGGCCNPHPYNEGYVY
# In short: as §1
sequence,measurement,setting,value
CTCGTT,binding signal,[1],"1.18 fold enrichment (6-mer frequency, TF over GST control)"
same,binding signal,[2],"1.31 fold enrichment (6-mer frequency, TF over GST control)"
same,binding signal,[3],"1.26 fold enrichment (6-mer frequency, TF over GST control)"
same,binding signal,[4],"1.25 fold enrichment (6-mer frequency, TF over GST control)"
same,binding signal,[5],"1.27 fold enrichment (6-mer frequency, TF over GST control)"
same,binding signal,[6],"1.27 fold enrichment (6-mer frequency, TF over GST control)"
same,binding signal,[7],"1.35 fold enrichment (6-mer frequency, TF over GST control)"
same,binding signal,[8],"1.24 fold enrichment (6-mer frequency, TF over GST control)"
same,binding signal,[9],"1.15 fold enrichment (6-mer frequency, TF over GST control)"
same,binding signal,[10],"1.22 fold enrichment (6-mer frequency, TF over GST control)"
same,binding signal,[11],"1.29 fold enrichment (6-mer frequency, TF over GST control)"
same,binding signal,[12],"1.24 fold enrichment (6-mer frequency, TF over GST control)"
same,binding signal,[13],"1.37 fold enrichment (6-mer frequency, TF over GST control)"
same,binding signal,[14],"1.28 fold enrichment (6-mer frequency, TF over GST control)"
same,binding signal,[15],"1.4 fold enrichment (6-mer frequency, TF over GST control)"
same,binding signal,[16],"1.36 fold enrichment (6-mer frequency, TF over GST control)"
same,binding signal,[17],"1.46 fold enrichment (6-mer frequency, TF over GST control)"
same,binding signal,[18],"1.1 fold enrichment (6-mer frequency, TF over GST control)"
same,binding signal,[19],"1.22 fold enrichment (6-mer frequency, TF over GST control)"
